{"source": "the supplement of paper PMC11150407", "note": "Where a name gives a salt, the structure may show the parent alone. In all, about 2,100 compounds went through this assay and about 180 (8.6%) showed an effect of 50% or more. What follows is part of a selection rich in strong results, with near analogues and random picks from the rest.", "data": [{"tested_on": "MOLM1 and UCSD/AML1 (averaged)", "assay": "cell viability relative to DMSO control (POC); higher = less growth inhibition", "details": "1 µM; 72 h", "protocol": "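Primary viability screen in the 3q26 EVI1-high AML cell lines MOLM1 and UCSD/AML1 (1.5e3 cells/well, 384-well), compounds at 1 uM for 72 h. ATP CellTiter-Glo read-out given as percent of viable cells over DMSO control (POC), averaged over duplicates. DMSO was the negative control and 5 uM etoposide the positive control. This mapping covers the MicroSource Spectrum and Selleck anticancer libraries (drug names).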", "units": {"cell viability": "%"}, "values": [{"compound": "COc1cc(O)cc(OC)c1OC", "cell viability": 95.9}, {"compound": "COC(=O)/C(=C1/OC(=O)C(c2ccccc2)=C1O)c1ccccc1", "cell viability": 102}, {"compound": "Cc1cc(Nc2cc(N3CCN(C)CC3)nc(/C=C/c3ccccc3)n2)n[nH]1", "cell viability": 19.9}, {"compound": "Cc1cc(Nc2cc(N3CCN(C)CC3)nc(Sc3ccc(NC(=O)C4CC4)cc3)n2)n[nH]1", "note": "[VX-680 (MK-0457, Tozasertib)]", "cell viability": 22}, {"compound": "C[C@@H](N)[C@H]1CC[C@H](C(=O)Nc2ccncc2)CC1", "cell viability": 102}, {"compound": "COc1cc2oc3cc(OC)c(OC)c(CC=C(C)C)c3c(=O)c2c(OC)c1CC=C(C)C", "cell viability": 104}, {"compound": "O=c1cc(-c2ccccc2)oc2cc(O)c(O)c(O)c12", "cell viability": 86}, {"compound": "CC1(C)C(O[C@@H]2OC[C@@H](O)[C@H](O)[C@H]2O)CC[C@]23CC24CC[C@]2(C)[C@@H]([C@@]5(C)CC[C@@H](C(C)(C)O)O5)[C@H](O)C[C@@]2(C)C4C[C@@H](O[C@@H]2O[C@H](CO)[C@@H](O)[C@H](O)[C@H]2O)C13", "note": "(stereo not given in full)", "cell viability": 91.9}, {"compound": "CC(C)[C@@H]1CC[C@@H](C)C[C@H]1OC(=O)c1ccccc1", "cell viability": 109}, {"compound": "NC(=O)NCCC[C@H](N)C(=O)O", "cell viability": 93.7}, {"compound": "C=CCCCCCCCCCCCc1ccco1", "cell viability": 109}, {"compound": "Nc1cc(C(F)(F)F)c(-c2cc(N3CCOCC3)nc(N3CCOCC3)n2)cn1", "cell viability": 26.9}, {"compound": "COc1c(CC(=O)c2cc3c(cc2O)OC(C)(C)C(O)C3)ccc2c1C=CC(C)(C)O2", "note": "(stereo not given)", "cell viability": 98}, {"compound": "N[C@@H](C(=O)O)[C@@H](O)[C@H](O)[C@H](O)CO", "cell viability": 106}, {"compound": "CCNC(=O)CC[C@H](N)C(=O)O", "cell viability": 92.2}, {"compound": "Cc1ccc(NC(=O)c2ccc(CN3CCN(C)CC3)cc2)cc1Nc1nc(-c2cccnc2)cs1", "note": "[Masitinib (AB1010)]", "cell viability": 25.7}, {"compound": "Cc1cccc(Nc2nc(-c3ccncc3)cs2)c1", "cell viability": 98.9}, {"compound": "Cc1cn(-c2cc(NC(=O)c3ccc(C)c(Nc4nccc(-c5cccnc5)n4)c3)cc(C(F)(F)F)c2)cn1", "note": "[Nilotinib (AMN-107)]", "cell viability": 50.6}, {"compound": "Cc1ccc(NC(=O)c2ccc(CN3CCN(C)CC3)cc2)cc1Nc1nccc(-c2cccnc2)n1", "note": "[Imatinib Mesylate]", "cell viability": 37.8}, {"compound": "CO[C@H]1[C@H](O)[C@@H](O)[C@H](O)[C@H](O)[C@H]1O", "cell viability": 95.8}, {"compound": "COc1ccc2c(=O)c(OC)c(-c3ccccc3)oc2c1", "cell viability": 89.8}, {"compound": "COc1cc(-c2coc3cc(OC)c(OC)c(OC)c3c2=O)cc(OC)c1OC", "cell viability": 96}, {"compound": "C=C1/C(=C\\C=C2/CCC[C@]3(C)[C@@H]([C@H](C)/C=C/[C@H](C)C(C)C)CC[C@@H]23)C[C@@H](O)C[C@@H]1O", "note": "[Doxercalciferol (Hectorol)]", "cell viability": 99.3}, {"compound": "CC(=O)NCCc1ccc(O)c(-c2c(O)c(O)c3c(c2O)C(=O)c2c(cc(O)c(C(=O)O)c2C(=O)O)C3=O)c1", "cell viability": 102}, {"compound": "COc1cc(OC)c2c(=O)cc(-c3ccccc3)oc2c1", "cell viability": 90.2}, {"compound": "C/C1=C\\CCC(=O)C2CC(C)(C)C2CC1", "note": "(stereo not given)", "cell viability": 93.3}, {"compound": "Cc1cc(O)c2c(c1O)C(=O)c1c(O)cc(C)c(O)c1C2=O", "cell viability": 94.1}, {"compound": "COc1c2ccoc2cc2oc(C)cc(=O)c12", "cell viability": 104}, {"compound": "Cn1cnc2c(F)c(Nc3ccc(Br)cc3Cl)c(C(=O)NOCCO)cc21", "note": "[AZD6244 (Selumetinib)]", "cell viability": 15.5}, {"compound": "C#CCCCCCCCCCCCC(O)CC(O)CO", "note": "(stereo not given)", "cell viability": 55.1}, {"compound": "CC1(C)C=Cc2cc3ccc(=O)oc3cc2O1", "cell viability": 107}, {"compound": "CN(C)CC(=O)OC[C@@H](O)[C@@H](O)[C@H](O)[C@@H](O)C(=O)O", "cell viability": 108}, {"compound": "CNCc1ccc(-c2[nH]c3cc(F)cc4c3c2CCNC4=O)cc1", "cell viability": 89.1}, {"compound": "CC(C)Cn1cnc2c(N)nc3ccccc3c21", "note": "[Imiquimod]", "cell viability": 47.9}, {"compound": "Nc1c2ccccc2nc2ccccc12", "cell viability": 65}, {"compound": "CCCCCCCCc1ccc(CCC(N)(CO)CO)cc1", "note": "[Fingolimod (FTY720)]", "cell viability": 76.7}, {"compound": "CCCCOc1ccc(CC(=O)NO)cc1", "cell viability": 115}, {"compound": "CCCCCCCCCc1ccc(OCCOCCOCCOCCOCCOCCOCCOCCOCCO)cc1", "cell viability": 37.9}, {"compound": "COc1ccc2c(c1)OC1(O)COc3cc(OC)c(OC)cc3C1=C2", "note": "(stereo not given)", "cell viability": 102}, {"compound": "CC1=CCc2c(cc3oc(C)cc(=O)c3c2O)OC1", "cell viability": 90.4}, {"compound": "CCC(=O)O[C@H]1CC[C@H]2[C@@H]3CCc4cc(O)ccc4[C@H]3CC[C@]12C", "cell viability": 95.4}, {"compound": "COc1cc(NS(C)(=O)=O)ccc1Nc1c2ccccc2nc2ccccc12", "cell viability": 12.8}, {"compound": "CS(=O)(=O)Nc1ccc([N+](=O)[O-])cc1Oc1ccccc1", "cell viability": 96.7}, {"compound": "CC(=O)Oc1cc(C)c2c(c1C=O)Oc1c(c(C)c(OC(C)=O)c3c1C(OC(C)=O)OC3=O)OC2=O", "note": "(stereo not given)", "cell viability": 106}, {"compound": "CC1(C)C[C@@H]2C(=O)CC[C@H]3O[C@]3(C)CC[C@H]21", "cell viability": 104}, {"compound": "CC(=O)O[C@@H]1C=C[C@]2(C)C(C[C@@H](OC(C)=O)[C@]3(C)C4=CC(=O)O[C@H](c5ccoc5)[C@@]4(C)CCC23)C1(C)C", "note": "(stereo not given in full)", "cell viability": 94.4}, {"compound": "COc1ccc(-c2cc(=O)c3c(OC(C)=O)cc(OC(C)=O)cc3o2)cc1", "cell viability": 96.9}, {"compound": "Oc1ccc([C@H]2Oc3cc(O)cc(O)c3C[C@H]2O)cc1", "cell viability": 102}, {"compound": "CCCCCCc1ccc(O)cc1O", "cell viability": 98.6}, {"compound": "CCCCCCc1ccc(O)cc1O.Nc1c2ccccc2nc2ccccc12", "cell viability": 46.4}, {"compound": "Nc1c2c(nc3ccccc13)CCCC2", "cell viability": 105}, {"compound": "CC(=O)O[C@@H]1CC(=O)[C@@]2(C)C(CC(=O)[C@]3(C)C2CC[C@@]2(C)[C@H](c4ccoc4)OC(=O)C4OC423)C1(C)C", "note": "(stereo not given in full)", "cell viability": 100}, {"compound": "O=c1oc2ccccc2c(O)c1Cc1c(O)c2ccccc2oc1=O", "cell viability": 98.1}, {"compound": "O=C(O)/C=C/C=C/c1ccccc1", "cell viability": 121}, {"compound": "O=C(O)/C=C/c1ccccc1", "cell viability": 105}, {"compound": "O=C(/C=C/c1cccc(S(=O)(=O)Nc2ccccc2)c1)NO", "note": "[Belinostat (PXD101)]", "cell viability": 1.86}, {"compound": "COc1ccc2c(c1)OCc1c-2oc2cc(OC)ccc12", "cell viability": 99}, {"compound": "O=C(Nc1ccc(OC(F)(F)F)cc1)c1sccc1NCc1ccnc2ccccc12", "cell viability": 64.7}, {"compound": "COc1ccc2c(c1)O[C@@H]1COc3cc(OC)c(OC)cc3[C@@H]1C2=O", "cell viability": 102}, {"compound": "C=C(C)[C@@H]1CC=C(CO)CC1", "cell viability": 88.1}, {"compound": "Cc1cc(=O)oc2cc(O)c(O)cc12", "cell viability": 98.5}, {"compound": "Nc1ncnc2c1ncn2[C@@H]1O[C@H](CO)[C@@H](O)[C@@H]1O", "cell viability": 93.9}, {"compound": "Nc1ncnc2c1ncn2[C@@H]1O[C@H](CO)[C@@H](O)[C@H]1O", "cell viability": 105}, {"compound": "OC[C@H]1O[C@@H](n2cnc3c(NCc4ccco4)ncnc32)[C@H](O)[C@@H]1O", "cell viability": 5.88}, {"compound": "CC(C)CCCC(C)C1CCC2C3=CCC4CC(O)CCC4(C)C3CCC21C", "note": "(stereo not given)", "cell viability": 93}, {"compound": "COC(=O)CC[C@@H](C)[C@H]1CC[C@H]2[C@@H]3CC[C@@H]4C[C@H](O)CC[C@]4(C)[C@H]3C[C@H](O)[C@]12C", "cell viability": 97.4}, {"compound": "N=C(N)NCCCCNC(=N)N", "cell viability": 102}, {"compound": "COc1ccc(-c2coc3c(O)c(O)c(OC)cc3c2=O)cc1", "cell viability": 111}, {"compound": "COc1c(O)cc2c(-c3ccccc3)cc(=O)oc2c1OC", "cell viability": 92.8}, {"compound": "CCCSc1ccc2[nH]c(NC(=O)OC)nc2c1", "cell viability": 12.4}, {"compound": "COC(=O)Nc1nc2cc(Sc3ccccc3)ccc2[nH]1", "cell viability": 41.9}, {"compound": "COC(=O)[C@@H]1OC(=O)C2OC23[C@@]1(C)CCC1[C@]2(C)C(C[C@@H](O)[C@]13C)C(C)(C)[C@H](OC(C)=O)C[C@@H]2OC(C)=O", "note": "(stereo not given in full)", "cell viability": 111}, {"compound": "O=C(O)CCCN1C(=O)c2cccc3cccc(c23)C1=O", "cell viability": 103}, {"compound": "COc1cc2cc3c4cc(OC)c(OC)cc4cc[n+]3c(C)c2cc1OC", "cell viability": 99.6}, {"compound": "C[C@H]1[C@H](C)CC[C@]2(C(=O)O)CC[C@]3(C)C(=CC[C@@H]4[C@@]5(C)C[C@@H](O)[C@H](O)[C@@](C)(CO)[C@@H]5[C@H](O)C[C@]43C)[C@H]12", "cell viability": 86.8}, {"compound": "O=C(Nc1ccccc1-c1cn2c(CN3CCNCC3)csc2n1)c1cnc2ccccc2n1", "cell viability": 95.6}, {"compound": "COc1cc(OC)c2c(=O)c(-c3ccc4c(c3)OCO4)coc2c1", "cell viability": 127}, {"compound": "COC(=O)C[C@H]1C(C)(C)[C@@H](O)[C@@H]2CC3=C4CC(O)O[C@@H](c5ccoc5)[C@]4(C)CCC3[C@@]1(C)C2=O", "note": "(stereo partly drawn) [3,16-DIDEOXYMEXICANOLIDE-3beta-DIOL]", "cell viability": 86.1}, {"compound": "COc1cc2ncnc(Nc3cccc(Br)c3)c2cc1OC", "cell viability": 61.8}, {"compound": "COc1cc2c(N3CCN(C(=O)Nc4ccc(OC(C)C)cc4)CC3)ncnc2cc1OCCCN1CCCCC1", "note": "[Tandutinib (MLN518)]", "cell viability": 73.6}, {"compound": "C#Cc1cccc(Nc2ncnc3cc(OC)c(OCCCCCCC(=O)NO)cc23)c1", "cell viability": 22.2}, {"compound": "C#Cc1cccc(Nc2ncnc3cc(OCCOC)c(OCCO)cc23)c1", "cell viability": 65.1}, {"compound": "C#Cc1cccc(Nc2ncnc3cc(OCCOC)c(OCCO)cc23)c1", "note": "[OSI-420 (Desmethyl Erlotinib)]", "cell viability": 42.9}, {"compound": "COc1ccc(-c2cc(=O)c3c(O)cc(OC)cc3o2)cc1", "cell viability": 110}, {"compound": "CC(=O)C12OC(C)(c3ccccc3)OC1CC1C3CCC4=CC(=O)CCC4(C)C3CCC12C", "note": "(stereo not given)", "cell viability": 89.4}, {"compound": "CCC(C)C(=O)OC1[C@@H]2CC3=C4CC(=O)O[C@@H](c5ccoc5)[C@]4(C)CCC3[C@@](C)(C2=O)[C@@H](CC(=O)OC)C1(C)C", "note": "(stereo not given in full)", "cell viability": 99.4}, {"compound": "CC(C)CCC[C@@H](C)[C@H]1CC[C@H]2[C@@H]3C[C@@H](O)[C@@]4(O)C[C@@H](O)CC[C@]4(C)[C@H]3CC[C@]12C", "note": "[CHOLESTAN-3beta,5alpha,6beta-TRIOL]", "cell viability": 102}, {"compound": "CC(=O)O[C@H]1CC[C@]2(C)C(C[C@@H](OC(C)=O)[C@]3(C)C4=CC(=O)O[C@H](c5ccoc5)[C@@]4(C)CCC23)C1(C)C", "note": "(stereo partly drawn) [3-DEOXO-3beta-ACETOXYDEOXYDIHYDROGEDUNIN]", "cell viability": 92.3}, {"compound": "CC(C)c1cc(-c2n[nH]c(=O)n2-c2ccc3c(ccn3C)c2)c(O)cc1O", "note": "[Ganetespib (STA-9090)]", "cell viability": 2.49}, {"compound": "CC(=O)O[C@H]1C[C@@H](O)C(C)(C)[C@@H]2C[C@@H](OC(C)=O)[C@]3(C)[C@H](CC[C@@]4(C)[C@@H](c5ccoc5)OC(=O)[C@H]5O[C@@]534)[C@@]12C", "cell viability": 104}]}]}
